Experiments:
Conditions in all cases: concentration: 1 μM, replicates: in singlicate; n = 1
[1] = test system: RIOK1
[2] = test system: RIOK2
[3] = test system: RIOK3
[4] = test system: RIPK1
[5] = test system: RIPK2
[6] = test system: RIPK4
[7] = test system: RIPK5
[8] = test system: ROCK1
[9] = test system: ROCK2
[10] = test system: ROS1
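Also: KINOMEscan kinase panel screen.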

SMILES	%Inh [1] [%]	%Inh [2] [%]	%Inh [3] [%]	%Inh [4] [%]	%Inh [5] [%]	%Inh [6] [%]	%Inh [7] [%]	%Inh [8] [%]	%Inh [9] [%]	%Inh [10] [%]
CN(C)c1ncnc2nc[nH]c12 [SKF-31736]	0	0	0	0	0	26	10	58	31	0
CN(C)CCNS(=O)(=O)c1ccc(-c2ccnc3[nH]ccc23)cc1 [GSK977620]	78	78	64	0	0	3	0	99.6	98.3	48
CC(C)NCC(Cc1ccccc1)NC(=O)c1cc(Br)c(-c2ccnc3[nH]ccc23)s1.Cl.Cl (stereo not drawn) [GSK1383281]	72	84	60	0	0	15	9	99.6	99.6	46
CN1CCN(Cc2ccc(NC(=O)Nc3ccc(N(C)c4ccnc(Nc5ccc(CS(C)(=O)=O)cc5)n4)cc3)cc2)CC1.Cl [GW827654]	94.1	100	93.4	40	34	72	94.9	94.6	99.2	40
Cn1cc(-c2ccc3c(c2)CCN3C(=O)Cc2cc(F)cc(C(F)(F)F)c2)c2c(N)ncnc21 [GSK2635225]	21	2	26	100	59	0	0	3	6	29
CN(c1ccc(NC(=O)Nc2cccc(Cl)c2)cc1)c1ccnc(N)n1.Cl [GW830707]	0	0	0	0	1	5	0	53	35	12
Cc1ccc(O)cc1Nc1ccnc2cc(-c3ccc(CN4CCCCC4)o3)ccc12 [GW557777]	16	0	21	12	91	4	12	0	0	11
Cc1nn2c(=O)cc(N3CCO[C@H](C)C3)nc2n1Cc1cccc(Cl)c1Cl [GSK2373693]	39	39	5	2	61	19	0	73	5	0
Cn1cc(-c2ccc3c(c2)CCN3C(=O)Cc2cc(F)cc(F)c2F)c2c(N)ncnc21 [GSK2634140]	39	15	13	99.7	0	0	54	36	30	34
